# Experimental data taken from PubChem BioAssay AID1159580 (chemical genetic matrix, 2015).
# In all, about 5,500 compounds went through this assay and about 2,000 (36%) were called active. Inconclusive results (about 18%) are left out. This is one part of the list. Values without a mark were called inactive. Rule as the data show it: active = normalized growth mostly below about 0.91 (no sharp cut-off); inconclusive = no clear call, values can overlap the other calls; inactive = mostly above about 0.92.
# Assay: chemical genetic growth profiling, strain panel (AID 1159580);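 also: tested at 20 µM; growth read once vehicle control cultures reached saturation at 30 °C; 1 = growth at the plate median or of vehicle wells; lower values mean less growth of the strain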
# Conditions: growth OD
structure (smiles),measurement,setting,value
C=C1C(=O)O[C@@H]2C3O[C@]3(C)CC/C=C(\C)CC[C@@H]12 (some centres not stated),normalized growth,"S. cerevisiae deletion strains, locus YJR075W, strain HOC1, active compounds read low",0.828 (active)
same,normalized growth,"S. cerevisiae deletion strains, locus YKL009W, strain mrt4, active compounds read low",0.913
same,normalized growth,"S. cerevisiae deletion strains, locus YKL068W, active compounds read low",0.936 (active)
same,normalized growth,"S. cerevisiae deletion strains, locus YKL085W, strain MDH1 (second series), active compounds read low",0.932
same,normalized growth,"S. cerevisiae deletion strains, locus YKL085W, strain MDH1, active compounds read low",0.932
same,normalized growth,"S. cerevisiae deletion strains, locus YKL160W, strain elf1, active compounds read low",0.946
same,normalized growth,"S. cerevisiae deletion strains, locus YKL190W, strain CNB1, active compounds read low",0.796 (active)
same,normalized growth,"S. cerevisiae deletion strains, locus YKR001C, strain vps1, active compounds read low",0.544 (active)
same,normalized growth,"S. cerevisiae deletion strains, locus YKR026C, strain gcn3, active compounds read low",0.991
same,normalized growth,"S. cerevisiae deletion strains, locus YKR091W, strain srl3, active compounds read low",0.99
same,normalized growth,"S. cerevisiae deletion strains, locus YLL001W, strain dnm1, active compounds read low",0.968
same,normalized growth,"S. cerevisiae deletion strains, locus YLL026W, active compounds read low",0.987
same,normalized growth,"S. cerevisiae deletion strains, locus YLL041C, strain sdh2, active compounds read low",0.987
same,normalized growth,"S. cerevisiae deletion strains, locus YLR027C, strain aat2, active compounds read low",0.969
same,normalized growth,"S. cerevisiae deletion strains, locus YLR039C, strain RIC1, active compounds read low",0.245 (active)
same,normalized growth,"S. cerevisiae deletion strains, locus YLR058C, strain SHM2, active compounds read low",0.934
same,normalized growth,"S. cerevisiae deletion strains, locus YLR102C, strain apc9, active compounds read low",0.944
same,normalized growth,"S. cerevisiae deletion strains, locus YLR113W, strain HOG1, active compounds read low",0.932
same,normalized growth,"S. cerevisiae deletion strains, locus YLR221C, strain rsa3, active compounds read low",0.993
same,normalized growth,"S. cerevisiae deletion strains, locus YLR258W, strain gsy2, active compounds read low",0.999
same,normalized growth,"S. cerevisiae deletion strains, locus YLR262C, strain YPT6 (second series), active compounds read low",0.566 (active)
same,normalized growth,"S. cerevisiae deletion strains, locus YLR262C, strain YPT6, active compounds read low",0.193 (active)
same,normalized growth,"S. cerevisiae deletion strains, locus YLR268W, strain sec22, active compounds read low",0.68 (active)
same,normalized growth,"S. cerevisiae deletion strains, locus YLR320W, strain mms22, active compounds read low",0.893
same,normalized growth,"S. cerevisiae deletion strains, locus YLR330W, strain CHS5, active compounds read low",0.849 (active)
same,normalized growth,"S. cerevisiae deletion strains, locus YLR342W, strain FKS1 (second series), active compounds read low",0.536 (active)
same,normalized growth,"S. cerevisiae deletion strains, locus YLR342W, strain FKS1, active compounds read low",0.94
same,normalized growth,"S. cerevisiae deletion strains, locus YLR357W, strain rsc2, active compounds read low",1.08
same,normalized growth,"S. cerevisiae deletion strains, locus YLR370C, strain arc18, active compounds read low",0.964
same,normalized growth,"S. cerevisiae deletion strains, locus YLR371W, strain rom2, active compounds read low",0.791 (active)
same,normalized growth,"S. cerevisiae deletion strains, locus YLR384C, strain iki3, active compounds read low",0.975
same,normalized growth,"S. cerevisiae deletion strains, locus YLR418C, strain cdc73, active compounds read low",0.42 (active)
same,normalized growth,"S. cerevisiae deletion strains, locus YML016C, strain PPZ1, active compounds read low",0.911 (active)
same,normalized growth,"S. cerevisiae deletion strains, locus YML032C, strain rad52, active compounds read low",0.87 (active)
same,normalized growth,"S. cerevisiae deletion strains, locus YML120C, strain ndi1, active compounds read low",0.96
same,normalized growth,"S. cerevisiae deletion strains, locus YML124C, strain tub3, active compounds read low",0.929 (active)
same,normalized growth,"S. cerevisiae deletion strains, locus YMR058W, strain fet3, active compounds read low",0.992
same,normalized growth,"S. cerevisiae deletion strains, locus YMR078C, strain ctf18, active compounds read low",0.741 (active)
same,normalized growth,"S. cerevisiae deletion strains, locus YMR125W, strain sto1, active compounds read low",0.792 (active)
same,normalized growth,"S. cerevisiae deletion strains, locus YMR129W, active compounds read low",0.993
same,normalized growth,"S. cerevisiae deletion strains, locus YMR205C, strain PFK2, active compounds read low",0.938
same,normalized growth,"S. cerevisiae deletion strains, locus YMR223W, strain ubp8, active compounds read low",0.801 (active)
same,normalized growth,"S. cerevisiae deletion strains, locus YMR231W, strain pep5, active compounds read low",0.982
same,normalized growth,"S. cerevisiae deletion strains, locus YMR263W, strain SAP30, active compounds read low",0.9
same,normalized growth,"S. cerevisiae deletion strains, locus YMR307W, strain GAS1, active compounds read low",0.26 (active)
same,normalized growth,"S. cerevisiae deletion strains, locus YNL067W, strain RPL9B, active compounds read low",0.808 (active)
same,normalized growth,"S. cerevisiae deletion strains, locus YNL071W, strain lat1, active compounds read low",0.804 (active)
same,normalized growth,"S. cerevisiae deletion strains, locus YNL128W, strain TEP1, active compounds read low",0.925
same,normalized growth,"S. cerevisiae deletion strains, locus YNL153C, strain GIM3, active compounds read low",0.822 (active)
same,normalized growth,"S. cerevisiae deletion strains, locus YNL183C, strain NPR1, active compounds read low",0.952
same,normalized growth,"S. cerevisiae deletion strains, locus YNL209W, strain ssb2, active compounds read low",0.979
same,normalized growth,"S. cerevisiae deletion strains, locus YNL233W, strain BNI4, active compounds read low",0.763 (active)
same,normalized growth,"S. cerevisiae deletion strains, locus YNL248C, strain rpa49, active compounds read low",0.897
same,normalized growth,"S. cerevisiae deletion strains, locus YNL250W, strain rad50, active compounds read low",0.933
same,normalized growth,"S. cerevisiae deletion strains, locus YNL271C, strain bni1, active compounds read low",0.905 (active)
same,normalized growth,"S. cerevisiae deletion strains, locus YNL298W, strain CLA4, active compounds read low",0.878 (active)
same,normalized growth,"S. cerevisiae deletion strains, locus YNL307C, strain MCK1, active compounds read low",0.165 (active)
same,normalized growth,"S. cerevisiae deletion strains, locus YNL322C, strain KRE1 (second series), active compounds read low",0.981
same,normalized growth,"S. cerevisiae deletion strains, locus YNL322C, strain KRE1, active compounds read low",0.861 (active)
same,normalized growth,"S. cerevisiae deletion strains, locus YNR049C, strain mso1, active compounds read low",0.997
same,normalized growth,"S. cerevisiae deletion strains, locus YNR052C, strain pop2, active compounds read low",0.818 (active)
same,normalized growth,"S. cerevisiae deletion strains, locus YOL006C, strain TOP1, active compounds read low",0.547
same,normalized growth,"S. cerevisiae deletion strains, locus YOL012C, strain htz1",0.318
same,normalized growth,"S. cerevisiae deletion strains, locus YOL147C, strain pex11, active compounds read low",0.883 (active)
same,normalized growth,"S. cerevisiae deletion strains, locus YOR001W, strain rrp6, active compounds read low",1.01
same,normalized growth,"S. cerevisiae deletion strains, locus YOR061W, strain CKA2, active compounds read low",0.918
same,normalized growth,"S. cerevisiae deletion strains, locus YOR069W, strain VPS5, active compounds read low",0.935
same,normalized growth,"S. cerevisiae deletion strains, locus YOR070C, strain gyp1, active compounds read low",0.977
same,normalized growth,"S. cerevisiae deletion strains, locus YOR080W, strain dia2, active compounds read low",0.998
same,normalized growth,"S. cerevisiae deletion strains, locus YOR083W, strain WHI5, active compounds read low",0.965
same,normalized growth,"S. cerevisiae deletion strains, locus YOR106W, strain vam3, active compounds read low",0.955
same,normalized growth,"S. cerevisiae deletion strains, locus YOR136W, strain idh2, active compounds read low",0.905 (active)
same,normalized growth,"S. cerevisiae deletion strains, locus YOR144C, strain elg1, active compounds read low",0.901 (active)
same,normalized growth,"S. cerevisiae deletion strains, locus YOR184W, strain ser1, active compounds read low",0.628 (active)
same,normalized growth,"S. cerevisiae deletion strains, locus YOR231W, strain MKK1, active compounds read low",0.977
same,normalized growth,"S. cerevisiae deletion strains, locus YOR265W, strain rbl2, active compounds read low",0.978
same,normalized growth,"S. cerevisiae deletion strains, locus YOR270C, strain vph1, active compounds read low",0.92
same,normalized growth,"S. cerevisiae deletion strains, locus YOR290C, strain snf2, active compounds read low",0.971
same,normalized growth,"S. cerevisiae deletion strains, locus YOR316C, strain cot1, active compounds read low",0.93
same,normalized growth,"S. cerevisiae deletion strains, locus YPL051W, strain arl3, active compounds read low",0.921
same,normalized growth,"S. cerevisiae deletion strains, locus YPL055C, strain LGE1, active compounds read low",0.743 (active)
same,normalized growth,"S. cerevisiae deletion strains, locus YPL078C, strain atp4, active compounds read low",0.94
same,normalized growth,"S. cerevisiae deletion strains, locus YPL106C, strain sse1, active compounds read low",0.869
same,normalized growth,"S. cerevisiae deletion strains, locus YPL240C, strain hsp82, active compounds read low",0.991
same,normalized growth,"S. cerevisiae deletion strains, locus YPL241C, strain CIN2, active compounds read low",0.922 (active)
same,normalized growth,"S. cerevisiae deletion strains, locus YPL256C, strain CLN2, active compounds read low",0.93
same,normalized growth,"S. cerevisiae deletion strains, locus YPR119W, strain clb2, active compounds read low",0.908 (active)
same,normalized growth,"S. cerevisiae deletion strains, locus YPR141C, strain kar3, active compounds read low",0.902 (active)
same,normalized growth,"S. cerevisiae deletion strains, locus YPR163C, strain tif3, active compounds read low",0.355 (active)
same,normalized growth,"S. cerevisiae deletion strains, locus YPR167C, strain met16, active compounds read low",0.932
same,normalized growth,"S. cerevisiae deletion strains, strain wtn01, active compounds read low",0.786 (active)
same,normalized growth,"S. cerevisiae strains, strain wild type, active compounds read low",0.806 (active)
